TEAD-YAP inh – TEAD-YAP interaction inhibition; HEK-TIYL cells, TEAD-Gal4/YAP UAS-luciferase luminescence; 640,000 compounds, 1.4% hits; inhibition, % at 9.12 µM; AID 1259422; in the data active = inhibition above about 32%;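 note: 0% = median of test compound wells and 100% = reference inhibitor wells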
MITF primary – human MITF inhibition, primary screen; AlphaScreen MITF homodimerization, bead proximity signal; inhibition, % at 2.6 µM; 650,000 compounds, 0.91% hits; AID 1259374; in the data active = inhibition above about 50%;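 note: 0% = vehicle wells with protein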
FBW7 act – human FBW7 E3 ligase activation, primary screen. Q969H0. AlphaScreen FBW7–phospho-cyclin E peptide binding, activator screen. normalized activity (activation), % at 26.1 µM. 650,000 compounds, 0.13% hits; in the data active = normalized activity above about 1.9%;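 note: purified mutant Fbw7 with reduced substrate affinity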
GPR151 ag – human GPR151 activation; Q8TDV0; AID 1508602; PathHunter beta-arrestin GPR151 cells, luminescence; activation, % at 11.2 µM; 650,000 compounds, 1% hits; in the data active = activation above about 4.9%;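 note: 0% = median of compound wells and 100% = cells with positive control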
Target sequence (Q8TDV0 whole entry, looked up): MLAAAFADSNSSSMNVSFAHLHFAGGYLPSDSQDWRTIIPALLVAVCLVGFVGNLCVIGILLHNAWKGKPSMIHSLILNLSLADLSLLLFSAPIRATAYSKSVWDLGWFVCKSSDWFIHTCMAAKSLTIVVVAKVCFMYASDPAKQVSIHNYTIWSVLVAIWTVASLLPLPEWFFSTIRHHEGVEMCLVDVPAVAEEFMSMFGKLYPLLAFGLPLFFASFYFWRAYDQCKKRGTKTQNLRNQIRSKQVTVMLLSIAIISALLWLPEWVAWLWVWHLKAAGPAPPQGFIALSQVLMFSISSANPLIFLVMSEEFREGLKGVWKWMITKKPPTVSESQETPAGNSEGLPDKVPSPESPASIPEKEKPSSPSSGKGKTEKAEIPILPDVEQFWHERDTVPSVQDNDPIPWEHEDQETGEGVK
MITF confirm – confirmation of human MITF inhibitors | shares compounds with MITF primary | AlphaScreen MITF homodimerization, biotin/His-MITF beads | inhibition, % at 2.6 µM | 4,700 compounds, 16% hits | AID 1259372;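 active = inhibition above a cutoff derived from the DMSO control wells, cut at about 28% in these data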;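 note: 0% = MITF dimer wells with DMSO only; inhibitors lower the bead chemiluminescence by keeping MITF from dimerizing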
AlphaScreen DR – AlphaScreen optical interference, dose response counter-screen; AlphaScreen optical interference counterscreen, cell-free; shares compounds with MITF primary; 480 compounds, 6% hits; IC50, µM; AID 1259373; call rule not given here
AS interf ctr – AlphaScreen optical interference, counter-screen. LysRS AlphaScreen counterscreen, signal interference, triplicate. 4,700 compounds, 7.6% hits. inhibition, % at 2.6 µM. shares compounds with MITF primary;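 active = inhibition above a cutoff derived from the DMSO control wells, cut at about 30% in these data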
* marks the source's active call; other numbers are inactive results. Most compounds without a hit are left out; they make up all but 3.5% or so of the library.

`O=C(CC1C(=O)NCCN1C/C=C/c1ccccc1)NCCCc1cccnc1` (centres undefined) gave TEAD-YAP inh 1, MITF primary 64*, FBW7 act 0, GPR151 ag 0, MITF confirm 4 and AS interf ctr 3.
For N#Cc1ccc(CSCC(=O)NN=C2CCCC2)cc1 the results were TEAD-YAP inh 0, MITF primary 51*, FBW7 act 0, GPR151 ag 1, MITF confirm -9 and AS interf ctr -1.
For Cc1ccc(C)c(NC(=O)C2(C)CC3c4ccccc4C2c2ccccc23)c1 (centres undefined) the results were TEAD-YAP inh 4, MITF primary 11, FBW7 act 0 and GPR151 ag 1.
COc1ccc(NC(=O)CCNS(=O)(=O)c2cccc3nonc23)cc1Cl was read as TEAD-YAP inh 1, MITF primary 55*, FBW7 act 0, GPR151 ag -1, MITF confirm -3 and AS interf ctr 1.
CC1(C)[C@H]2CC=C(CN3CCOc4ccc(CN5CCC(O)CC5)cc4C3)[C@@H]1C2 was read as TEAD-YAP inh 0, MITF primary -7, FBW7 act 0 and GPR151 ag 1.
`COC(=O)c1[nH]c2ccccc2c1I` gave TEAD-YAP inh -5, MITF primary 5, FBW7 act 0 and GPR151 ag 3.
For CC1=C(C(=O)OCC(C)C)C(c2ccccc2)NC(=O)N1 (centres undefined) the results were TEAD-YAP inh -20, MITF primary 11, FBW7 act 0 and GPR151 ag -1.
`CCC(C)(C)NS(=O)(=O)c1ccc2c(c1)OCC(=O)N2` gave TEAD-YAP inh 9, MITF primary 5, FBW7 act 0 and GPR151 ag -1.
CCN1CCN(CCOc2ccc(F)cc2)CC1 was read as TEAD-YAP inh 9, MITF primary 81*, FBW7 act 0, GPR151 ag 3, MITF confirm 10 and AS interf ctr 18.
Screening Cc1ccc(C(=O)Nc2ccccc2)cc1S(=O)(=O)Nc1cccc(C(=O)O)c1 returned TEAD-YAP inh 4, MITF primary 7, FBW7 act 0 and GPR151 ag 4.
Screening CCCS(=O)(=O)N1CCN(Cc2ccc(OCc3ccccc3)c(OC)c2)CC1 returned TEAD-YAP inh -4, MITF primary 64*, FBW7 act 0, GPR151 ag 0, MITF confirm 7 and AS interf ctr 9.
Screening COc1cccc(OC)c1C(=O)NCc1nc(-c2ccc(C)cc2)no1 returned TEAD-YAP inh 9, MITF primary 6, FBW7 act 0 and GPR151 ag 3.
`CN1[C@@H](C(=O)Nc2cc(Cl)ccc2O)C[C@@H](c2cccs2)NS1(=O)=O` gave TEAD-YAP inh 14, MITF primary 70*, FBW7 act 0, GPR151 ag 0, MITF confirm 9 and AS interf ctr 6.
Screening c1cc(CN2CCN(C3CCCC3)CC2)ccn1 returned TEAD-YAP inh 4, MITF primary 79*, FBW7 act 1, GPR151 ag -1, MITF confirm 7 and AS interf ctr 14.
Cc1ccccc1S(=O)(=O)NNC(=O)C(=O)NNc1ccccn1 was read as TEAD-YAP inh -1, MITF primary 54*, FBW7 act 0, GPR151 ag 1, MITF confirm 47* and AS interf ctr 75*.
`CCCC1CCC(C2CCC(=O)CC2)CC1` (centres undefined) gave TEAD-YAP inh -5, MITF primary 53*, FBW7 act 0, GPR151 ag 3, MITF confirm 14 and AS interf ctr 13.
`O=C(O)CNC(=O)CNC(=O)c1ccc(Br)cc1` gave TEAD-YAP inh -34, MITF primary 5, FBW7 act 0 and GPR151 ag 0.
`N#C/C(=C\c1ccc(-c2ccccc2Cl)o1)c1nn(-c2ccccc2)c(N)c1C#N` gave TEAD-YAP inh -8, MITF primary -2, FBW7 act 0 and GPR151 ag 1.
`CC(=O)c1ccc(-c2cnc3c(Nc4cccc(C(F)(F)F)c4)nccn23)s1` gave TEAD-YAP inh 3, MITF primary 10, FBW7 act 0 and GPR151 ag 0.
For O=C(c1cccc(F)c1)N1CCN(Cc2cccnc2)CC1 the results were TEAD-YAP inh -3, MITF primary 87*, FBW7 act 0, GPR151 ag 0, MITF confirm -4 and AS interf ctr 0.
CCc1ccc(S(=O)(=O)N2CCN(c3ccc4nnc(C5CC5)n4n3)CC2)s1 was read as TEAD-YAP inh 9, MITF primary 14, FBW7 act 1 and GPR151 ag -1.
`CCCC(=O)c1ccc(N2CCN(C(=O)c3cccc(F)c3F)CC2)c(F)c1` gave TEAD-YAP inh -1, MITF primary 20, FBW7 act 0 and GPR151 ag 0.
`COc1cccc(-c2cc(C(=O)N/N=C/c3ccccc3O)[nH]n2)c1` gave TEAD-YAP inh -18, MITF primary 23, FBW7 act 0 and GPR151 ag -1.
`O=C(COc1ccccc1C(=O)OC1CCCC1=O)Nc1cccc(C(F)(F)F)c1` (centres undefined) gave TEAD-YAP inh 6, MITF primary 62*, FBW7 act 0, GPR151 ag 2, MITF confirm 72*, AlphaScreen DR >6.8 and AS interf ctr 3.
CN1CCN(NC(=O)CCN2C(=O)C3C4C=CC(C4)C3C2=O)CC1 (centres undefined) was read as TEAD-YAP inh -2, MITF primary 0, FBW7 act 0 and GPR151 ag 1.
O=c1[nH]c(N2CCOCC2)nc2c1CCN(Cc1cccn1-c1cccnc1)C2 was read as TEAD-YAP inh 1, MITF primary -2, FBW7 act 0 and GPR151 ag 2.
For COc1ccc(CN2CCN(Cc3ccccc3C)CC2)cc1OC the results were TEAD-YAP inh 10, MITF primary 62*, FBW7 act 0, GPR151 ag -1, MITF confirm 5 and AS interf ctr 14.

High-throughput results (PubChem BioAssay)
